# PubChem BioAssay (Tox21)
# Inconclusive results are not listed. Values without a mark were called inactive. Calls of active or inactive are those of the source. Unless noted, calls follow the shape of the full dose curve.
# System: not listed separately
# Assay: qHTS assay to identify small molecule antagonists of the sonic hedgehog signaling (Shh) pathway (AID 1259369); also: nearly all actives have a fitted effect of over 45% in size; also: potency is read from the fitted curve at half-maximal effect
# Conditions: NIH/3T3 Gli1-Luc reporter, Shh antagonist, luminescence 24 h; series mostly up to 92.4 µM; activity change, negative = inhibition: at the top concentration
# In short: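 Luminescence readout: firefly Luc under Gli1 response element in 3T3Gli1-Luc cells (NIH/3T3 clone). Antagonist mode, stimulation by conditioned medium; compound exposure 24hr at 37 C, 5% CO2.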
# % is scaled to controls: 0 for no effect and ±100 for the full control effect.
Compound,"activity change, negative = inhibition",Potency
C=CC(=O)NC(C)C,3.86%,–
CCCCCCCCCCCCCCCC(=O)OCC,-0.977%,–
CC(C)(C)C1(CCc2ccc(Cl)cc2)CO1 (stereo not given),-6.74%,–
CC(=O)Oc1cccc(O)c1,0.454% [at 42.5 µM],–
CSCC[C@H](NC(=O)[C@H](Cc1c[nH]c2ccccc12)NC(=O)CCNC(=O)OC(C)(C)C)C(=O)N[C@@H](CC(=O)O)C(=O)N[C@@H](Cc1ccccc1)C(N)=O,38.1% [at 42.5 µM],–
O=C(Oc1ccccc1)c1ccc2ccccc2c1O,32%,–
CC(C)(C)S,25.4%,–
CC[C@H]1OC(=O)[C@H](C)[C@@H](O[C@H]2C[C@@](C)(OC)[C@@H](O)[C@H](C)O2)[C@H](C)[C@@H](O[C@@H]2O[C@H](C)C[C@H](N(C)C)[C@H]2O)[C@](C)(O)C[C@@H](C)/C(=N\OCOCCOC)[C@H](C)[C@@H](O)[C@]1(C)O,–,12.8 µM (active)
FC(F)(F)C(F)(F)C(F)(F)C(F)(F)CCI,-0.759% [at 42.5 µM],–
O=c1[nH]c2cc(C(F)(F)F)c(N3CCOCC3)cc2n(CP(=O)(O)O)c1=O,-0.473% [at 42.5 µM],–
C=Cc1ccc(OC(C)=O)cc1,-9.75%,–
CCCCCCCC(=O)OCCCCCC,-1.69%,–
CCCCCCCCCCCC(=O)OCC(O)CO (stereo not given),11.3%,–
O=C(O)CCC(=O)OC[C@@H](NC(=O)C(Cl)Cl)[C@H](O)c1ccc([N+](=O)[O-])cc1,20.1% [at 42.5 µM],–
CCOC(=O)N1CCC(Nc2ccc(Cl)cc2N)CC1,–,2.98 µM (active)
NC(=O)c1ccccc1[N+](=O)[O-],-7.05%,–
O=C1[C@@H]2[C@H]3CC[C@H](C3)[C@@H]2C(=O)N1CCCCN1CCN(c2ncccn2)CC1,12.2% [at 42.5 µM],–
CC(=O)C(=O)CC(C)C,1.92%,–
CCCCCCCC/C=C\CCCCCCCC(=O)OCCO,–,36.2 µM (active)

Compound,"activity change, negative = inhibition",Potency
C1CCCCC1,2.2%,–
O=C1OC(=O)c2c(Br)c(Br)c(Br)c(Br)c21,7.41%,–
O=C(NS(=O)(=O)/C=C/c1ccccc1)c1ccc(F)cc1Cl,0.927%,–
CN1CCCN(C(c2ccccc2)c2ccc(Cl)cc2)CC1 (stereo not given),–,5.96 µM (active)
CNc1c2c(nn1C)CCCC2,9.66% [at 42.5 µM],–
CCCCC[C@H](O)/C=C/[C@H]1[C@H](O)CC(=O)[C@@H]1C/C=C\CCCC(=O)O,–,0.006 µM (active)
CCSC(=O)N(CC)CC,0%,–
COC(C)(C)OC,0.295%,–
c1ccc(CCCc2ccncc2)cc1,-30.6%,–
CCCCCCCC/C=C/C(=O)O,0.688% [at 42.5 µM],–
O=C(O)CCC(=O)c1ccc(-c2ccccc2)cc1,30.6% [at 42.5 µM],–
CCN(CC)c1cccc(O)c1,-24%,–
O=C1NC(=O)c2cccc3cccc1c23,-11.2%,–
CC(C)c1ccc(C(=O)N=C(N)N)cc1S(C)(=O)=O,5.48% [at 42.5 µM],–
O=C(CCS)OCC(COC(=O)CCS)(COC(=O)CCS)COC(=O)CCS,6.37%,–
Cc1ccc2c(c1)CCCN2,2.1%,–
CC(C)(O)CCc1ccccc1,4.48%,–
Nc1cccc2c(N)cccc12,–,5.45 µM (active)
CCN(CC)C(=O)/C(C#N)=C/c1cc(O)c(O)c([N+](=O)[O-])c1,-18.7% [at 42.5 µM],–

# Molecular target: Estrogen receptor beta (Homo sapiens) (UniProt Q92731)
# Assay: qHTS assay to identify small molecule agonists of the estrogen receptor beta (ER-beta) signaling pathway (AID 1259377; active = well fitted activation curve with a large enough effect in the signal ratio in the repeat runs, not every such curve was filed as active; the % refers to the signal ratio)
# Conditions: ER-beta-UAS-bla HEK293T, beta-lactamase FRET ratio, 16 h; series mostly up to 92.4 µM; activation: at the top concentration
# In short: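 ER-beta-UAS-bla HEK293T (GripTite) cells carrying a UAS-driven beta-lactamase reporter, in medium with 2% charcoal-stripped FBS, were exposed to compounds for 16 hr at 37C; LiveBLAzer B/G FRET substrate was then added and fluorescence read after 2 hours at room temperature.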
# Sequence of Estrogen receptor beta (Homo sapiens) (Q92731 whole entry, looked up): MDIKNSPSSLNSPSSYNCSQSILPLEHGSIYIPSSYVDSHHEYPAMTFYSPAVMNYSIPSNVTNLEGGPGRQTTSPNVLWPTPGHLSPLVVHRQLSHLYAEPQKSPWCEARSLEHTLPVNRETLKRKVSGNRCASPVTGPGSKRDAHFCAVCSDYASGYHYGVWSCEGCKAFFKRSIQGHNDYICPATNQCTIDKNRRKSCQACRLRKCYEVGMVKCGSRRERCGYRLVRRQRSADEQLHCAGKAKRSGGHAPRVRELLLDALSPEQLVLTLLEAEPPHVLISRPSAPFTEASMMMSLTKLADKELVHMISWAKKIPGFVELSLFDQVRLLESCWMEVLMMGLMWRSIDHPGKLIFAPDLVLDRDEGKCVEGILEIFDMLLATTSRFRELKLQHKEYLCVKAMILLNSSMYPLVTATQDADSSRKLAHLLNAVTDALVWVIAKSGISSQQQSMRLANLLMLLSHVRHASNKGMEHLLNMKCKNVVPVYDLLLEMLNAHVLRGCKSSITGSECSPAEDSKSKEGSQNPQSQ
row,Compound,activation
1,CSCC[C@H](NC(=O)[C@H](Cc1c[nH]c2ccccc12)NC(=O)CCNC(=O)OC(C)(C)C)C(=O)N[C@@H](CC(=O)O)C(=O)N[C@@H](Cc1ccccc1)C(N)=O,4.89% [at 42.5 µM]
2,CCCCCCCC(=O)OCCCCCC,-2.08%
3,CCCCCCCCCCCC(=O)OCC(O)CO (stereo not given),-3.65%
4,CCCCCCCC/C=C\CCCCCCCC(=O)OCCO,-0.847%
5,O=C1OC(=O)c2c(Br)c(Br)c(Br)c(Br)c21,-3.82%
6,O=C(NS(=O)(=O)/C=C/c1ccccc1)c1ccc(F)cc1Cl,-1.15%
7,CCSC(=O)N(CC)CC,0.201%
8,c1ccc(CCCc2ccncc2)cc1,-4.94%
9,CCCCCCCC/C=C/C(=O)O,-6.86% [at 42.5 µM]
10,O=C(O)CCC(=O)c1ccc(-c2ccccc2)cc1,-3.86% [at 42.5 µM]
11,O=C1NC(=O)c2cccc3cccc1c23,1.68%
12,CC(C)c1ccc(C(=O)N=C(N)N)cc1S(C)(=O)=O,1.22% [at 42.5 µM]
13,O=C(CCS)OCC(COC(=O)CCS)(COC(=O)CCS)COC(=O)CCS,0.958%
14,CC(C)(O)CCc1ccccc1,2.88%
15,CCN(CC)C(=O)/C(C#N)=C/c1cc(O)c(O)c([N+](=O)[O-])c1,-0.745% [at 42.5 µM]

# Molecular target: Estrogen receptor beta (Homo sapiens) (UniProt Q92731)
# Assay: qHTS assay to identify small molecule antagonists of the estrogen receptor beta (ER-beta) signaling pathway (AID 1259378; active = well fitted inhibition curve with a large enough effect in the signal ratio in the repeat runs, not every such curve was filed as active; the % refers to the signal ratio)
# Conditions: ER-beta-UAS-bla HEK293T, beta-lactamase FRET ratio, 16 h; series mostly up to 92.4 µM; activity, negative = inhibition: at the top concentration
# In short: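 Antagonist mode: compounds added to beta-lactamase reporter HEK293T ER-beta-UAS cells stimulated with E2 (1nM final), 16 hr at 37C. LiveBLAzer B/G FRET substrate, 2 hours room temperature, fluorescence read-out.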
row,Compound,"activity, negative = inhibition"
1,CC(=O)Oc1cccc(O)c1,1.94% [at 42.5 µM]
2,CSCC[C@H](NC(=O)[C@H](Cc1c[nH]c2ccccc12)NC(=O)CCNC(=O)OC(C)(C)C)C(=O)N[C@@H](CC(=O)O)C(=O)N[C@@H](Cc1ccccc1)C(N)=O,-9% [at 42.5 µM]
3,O=c1[nH]c2cc(C(F)(F)F)c(N3CCOCC3)cc2n(CP(=O)(O)O)c1=O,0.344% [at 42.5 µM]
4,O=C(O)CCC(=O)OC[C@@H](NC(=O)C(Cl)Cl)[C@H](O)c1ccc([N+](=O)[O-])cc1,7.4% [at 42.5 µM]
5,NC(=O)c1ccccc1[N+](=O)[O-],-19.1%
6,C1CCCCC1,1.98%
7,O=C1OC(=O)c2c(Br)c(Br)c(Br)c(Br)c21,-12.6%
8,CNc1c2c(nn1C)CCCC2,-10.3% [at 42.5 µM]
9,CCN(CC)c1cccc(O)c1,-3.52%
10,O=C1NC(=O)c2cccc3cccc1c23,20.3%
11,O=C(CCS)OCC(COC(=O)CCS)(COC(=O)CCS)COC(=O)CCS,2.76%
12,CC(C)(O)CCc1ccccc1,6.23%
